Drawing on PubChem BioAssay (Tox21), this text covers Potency and outcome for six compounds.

Each structure is given as a SMILES string. Where “and” joins values, the source holds several entries; their conditions need not be identical. Identical values can stand only once. Results filed as inconclusive are left out. The source holds several records for some structures; these can differ, active in one and inactive in another. Calls of active or inactive are those of the source. Unless noted, calls come from the whole dose curve; as a rule, active = well fitted curve in the direction sought with a large enough effect in the repeat runs; inconclusive = weak or mixed curves; inactive = no such curve, though single readings can be large; an effect the other way counts as inactive or inconclusive.

Experiment [1] is described as follows: A CellTox Green Cytotoxicity Assay to monitor cytotoxicity in HEK293 cells - 32 hour (AID 1224881). Note: nearly all actives have a fitted effect of over 40% in size. Note: potency is the fitted concentration of half-maximal effect. A digest of the protocol: (§1)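 Dead-cell fluorescence measured kinetically: asymmetric cyanine dye, HEK293, 600 cells/well, 5 h settle, 23 nL cpd/DMSO, 37 C, reads 0–40 h every 8 h.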
Experiment [2] can be described thus: A CellTox Green Cytotoxicity Assay to monitor cytotoxicity in HepG2 cells - 0 hour (AID 1224882). Note: nearly all actives have a fitted effect of over 35% in size. The method, boiled down:
(§2)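 First, HepG2 cells (600/well) mixed with reagent were plated; second, after 5 h at 37 C they received compounds via pintool; third, fluorescence was measured at 0 h through 40 h at 8 h intervals.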

The nature of experiment [3]: A CellTox Green Cytotoxicity Assay to monitor cytotoxicity in HepG2 cells - 32 hour (AID 1224883). Note: nearly all actives have a fitted effect of over 50% in size. Note: potency is the fitted concentration of half-maximal effect. The method, boiled down: as §2
Experiment [4] is described as follows: A CellTox Green Cytotoxicity Assay to monitor cytotoxicity in HEK293 cells - 8 hour (AID 1224884). Note: nearly all actives have a fitted effect of over 35% in size. A digest of the protocol:
as §1

Experiment [5] in a line: qHTS RealTime-Glo MT Cell Viability Assay in HepG2 cells - 16 hour (AID 1224885). Note: nearly all actives have a fitted effect of over 50% in size. Note: potency is the fitted concentration of half-maximal effect. The method, boiled down:
(§3)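 Cell number in HepG2 cultures estimated from NanoLuc luminescence generated by metabolic reduction of a prosubstrate by living cells. The homogeneous, nonlytic format allowed repeated reads at 0, 8, 16, 24, 32 and 40 h of compound exposure.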
(In general: qHTS replaces the single test concentration by a dilution series.)

Experiment [6] in a line: qHTS RealTime-Glo MT Cell Viability Assay in HEK293 cells - 24 hour (AID 1224886). Note: nearly all actives have a fitted effect of over 50% in size. Note: potency is the fitted concentration of half-maximal effect. A digest of the protocol: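 Homogeneous bioluminescent viability format in HEK293 cells (600 cells/well). Following 5 h at 37 C/5% CO2, 23 nL compound was pintooled; the signal was measured repeatedly during 40 h incubation.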
The nature of experiment [7]: A CellTox Green Cytotoxicity Assay to monitor cytotoxicity in HEK293 cells - 16 hour (AID 1224888). Note: nearly all actives have a fitted effect of over 35% in size. A digest of the protocol: as §1
Experiment [8] can be described thus: qHTS RealTime-Glo MT Cell Viability Assay in HepG2 cells - 0 hour (AID 1224889). Note: nearly all actives have a fitted effect of over 50% in size. A digest of the protocol:
as §3

Experiment [9] is described as follows: A CellTox Green Cytotoxicity Assay to monitor cytotoxicity in HepG2 cells - 8 hour (AID 1224890). Note: nearly all actives have a fitted effect of over 45% in size. A digest of the protocol:
as §2

A short description of experiment [10]: qHTS assay to identify small molecule antagonists of the estrogen receptor alpha (ER-alpha) signaling pathway using the BG1 cell line in the presence of 0.1 nM 17-beta-estradiol - cell viability counter screen (AID 1259241). Note: nearly all actives have a fitted effect of over 40% in size. Note: potency is the fitted concentration of half-maximal effect. A digest of the protocol: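 VM7Luc4E2, 4,000 cells/well, phenol red-free medium + 10% charcoal-stripped FBS; 24 hr plating; cpd + 0.1 nM E2 final, 22 hr 37C/5% CO2; CellTiter-Fluor 30 min, fluorescence.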

Experiment [11] can be described thus: qHTS assay to identify small molecule antagonists of the androgen receptor (AR) signaling pathway using the MDA cell line in the presence of 0.5 nM R1881 - cell viability counter screen (AID 1259242). Note: nearly all actives have a fitted effect of over 45% in size. Note: potency is the fitted concentration of half-maximal effect. The method, boiled down:
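qHTS format. MDA-kb2 (MMTV-luc, AR/GR responsive) + cpd + 0.5 nM R1881 final, 16 hr 37C/0% CO2 → CellTiter-Fluor 30 min → fluorescence intensity.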

The target in experiment [12] is Estrogen receptor (Homo sapiens) (UniProt P03372). Put plainly: qHTS assay to identify small molecule antagonists of the estrogen receptor alpha (ER-alpha) signaling pathway using the BG1 cell line in the presence of 0.1 nM 17-beta-estradiol (AID 1259244). Note: nearly all actives have a fitted effect of over 50% in size. Note: potency is the fitted concentration of half-maximal effect. A digest of the protocol: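 Reporter is a stably transfected luciferase under four estrogen responsive elements in VM7Luc4E2 cells expressing native full-length ER-alpha; inhibition of 0.1 nM (final) 17beta-estradiol-driven signal over 22 h is read by luminescence.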
Sequence of Estrogen receptor (Homo sapiens) (P03372 whole entry, looked up): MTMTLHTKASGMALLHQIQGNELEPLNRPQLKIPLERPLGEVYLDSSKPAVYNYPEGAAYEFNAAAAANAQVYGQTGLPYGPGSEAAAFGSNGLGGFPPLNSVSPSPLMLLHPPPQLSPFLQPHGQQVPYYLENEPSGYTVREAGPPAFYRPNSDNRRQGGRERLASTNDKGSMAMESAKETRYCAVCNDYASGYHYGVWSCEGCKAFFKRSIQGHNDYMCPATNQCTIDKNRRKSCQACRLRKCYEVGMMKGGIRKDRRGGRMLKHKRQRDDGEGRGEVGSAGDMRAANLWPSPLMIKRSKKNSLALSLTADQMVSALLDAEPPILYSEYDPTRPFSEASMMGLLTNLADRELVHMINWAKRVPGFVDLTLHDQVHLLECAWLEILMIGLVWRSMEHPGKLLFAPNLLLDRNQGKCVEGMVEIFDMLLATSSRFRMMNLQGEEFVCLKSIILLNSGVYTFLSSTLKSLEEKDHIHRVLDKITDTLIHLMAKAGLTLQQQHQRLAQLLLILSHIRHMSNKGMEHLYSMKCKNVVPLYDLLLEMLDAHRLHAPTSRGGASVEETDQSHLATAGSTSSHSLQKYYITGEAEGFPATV

A short description of experiment [13]: qHTS assay to identify small molecule phospholipidosis (PLD) inducers (AID 1259344; active = well fitted curve in the direction sought with a large enough effect; an effect the other way counts as inactive or inconclusive). The method, boiled down: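 After 4 h attachment on collagen I, HepG2 cells were dosed with compound alongside LipidTOX Red, kept 24 h at 37 C, fixed, and imaged for lamellar phospholipid pits.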
Experiment [14] can be described thus: qHTS assay to identify small molecule HDAC inhibitors (AID 1259364).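 Note: wild-type HCT-116 cells with endogenous class I/II HDAC activity; top concentration of the series differs between compounds; nearly all actives have a fitted effect of over 45% in size.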 A digest of the protocol:
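Quantitative high-throughput format: overnight-seeded HCT-116 cells got compounds for 2 hr at 37C; HDAC-Glo I/II reagent added, 30 min RT, luminescence measured.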

The nature of experiment [15]: qHTS assay to identify small molecule HDAC inhibitors - cell viability counter screen (AID 1259365). The method, boiled down:
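Luminescence from CellTiter-Glo, developed 30min at room temperature, reports viability of wild-type HCT-116 cells treated 2hr with compounds at 37 C and 5% CO2 after overnight plating.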

A short description of experiment [16]: qHTS assay to identify small molecule agonists of the sonic hedgehog signaling (Shh) pathway - cell viability counter screen (AID 1259366). Note: nearly all actives have a fitted effect of over 50% in size. Note: potency is the fitted concentration of half-maximal effect. A digest of the protocol: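 Cytotoxicity counter screen run in the same wells as the Shh reporter assay. NIH/3T3 cells carrying a Gli1 response element–driven luciferase were treated with DMSO-dissolved compounds for 24hr, and live-cell protease activity was measured with CellTiter-Fluor.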

The nature of experiment [17]: qHTS assay to identify small molecule antagonists of the sonic hedgehog signaling (Shh) pathway - cell viability counter screen (AID 1259367). Note: nearly all actives have a fitted effect of over 55% in size. Note: potency is the fitted concentration of half-maximal effect. The method, boiled down: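 Conditioned medium drove Shh signaling in 3T3 Gli1-Luc cells exposed to compounds at 37C and 5% CO2. Viability was determined from CellTiter-Fluor fluorescence, with reagent incubated 1 hr after 23 hr of treatment.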

Experiment [18] is described as follows: qHTS assay to identify small molecule agonists of the sonic hedgehog signaling (Shh) pathway (AID 1259368; calls by dose curve;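 note: NIH/3T3-derived 3T3Gli1-Luc cells carrying a stable Gli1-driven firefly luciferase reporter; series mostly up to about 92 µM; nearly all actives have a fitted effect of over 15% in size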). The method, boiled down:
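Quantitative high-throughput format using a Gli1-driven firefly luciferase reporter line derived from NIH/3T3 cells. After a 24 hr compound treatment at 37 C and 5% CO2, luminescence reported Gli1 response element activity.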

Experiment [19] can be described thus: qHTS RealTime-Glo MT Cell Viability Assay in HEK293 cells - 8 hour (AID 1224887). The method, boiled down:
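600 HEK293 cells per well, dispensed already mixed with RealTime-Glo MT reagents. Compound dosing came 5 h later. The same wells were read for luminescence at 0, 8, 16, 24, 32 and 40 h of exposure at 37 C.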

The target in experiment [20] is Androgen receptor (Homo sapiens) (UniProt P10275). The experiment in a line: qHTS assay to identify small molecule antagonists of the androgen receptor (AR) signaling pathway using the MDA cell line in the presence of 0.5 nM R1881 (AID 1259243). Note: nearly all actives have a fitted effect of over 50% in size. The method, boiled down: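 Antagonist mode quantitative HTS in MDA-kb2 MMTV-luciferase cells, agonist R1881 at 0.5 nM final, 16 hr exposure at 37C and 0% CO2, luminescent detection.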
Sequence of Androgen receptor (Homo sapiens) (P10275 whole entry, looked up): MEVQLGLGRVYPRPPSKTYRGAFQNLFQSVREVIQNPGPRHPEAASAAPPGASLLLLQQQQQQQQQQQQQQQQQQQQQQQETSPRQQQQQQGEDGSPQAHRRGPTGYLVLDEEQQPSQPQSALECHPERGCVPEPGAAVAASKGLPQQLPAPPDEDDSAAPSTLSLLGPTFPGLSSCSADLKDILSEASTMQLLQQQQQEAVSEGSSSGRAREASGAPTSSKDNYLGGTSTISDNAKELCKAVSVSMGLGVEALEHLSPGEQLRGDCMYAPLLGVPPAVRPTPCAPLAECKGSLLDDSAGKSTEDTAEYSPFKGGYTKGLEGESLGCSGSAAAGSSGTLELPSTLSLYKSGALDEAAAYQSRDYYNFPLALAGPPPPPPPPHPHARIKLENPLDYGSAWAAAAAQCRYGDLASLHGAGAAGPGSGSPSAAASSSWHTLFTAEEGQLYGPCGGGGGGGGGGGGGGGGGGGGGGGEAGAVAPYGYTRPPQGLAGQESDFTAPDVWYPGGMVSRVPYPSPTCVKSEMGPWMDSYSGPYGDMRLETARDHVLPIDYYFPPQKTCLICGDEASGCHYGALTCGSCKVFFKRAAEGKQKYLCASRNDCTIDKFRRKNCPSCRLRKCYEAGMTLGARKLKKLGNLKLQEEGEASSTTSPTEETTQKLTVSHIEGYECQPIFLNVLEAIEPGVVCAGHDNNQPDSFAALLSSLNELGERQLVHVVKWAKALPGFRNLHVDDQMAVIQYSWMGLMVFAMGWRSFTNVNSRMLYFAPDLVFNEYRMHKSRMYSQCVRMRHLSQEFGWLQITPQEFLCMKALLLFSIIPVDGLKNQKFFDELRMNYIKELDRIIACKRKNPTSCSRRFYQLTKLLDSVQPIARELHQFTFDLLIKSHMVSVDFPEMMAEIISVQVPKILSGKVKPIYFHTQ

Regarding `CC(C)C(=O)Nc1ccc([N+](=O)[O-])c(C(F)(F)F)c1`, the Potency result in experiment [1], in experiment [2], in [3], in experiment [4], in [5] and in [7] was “inactive” in each case. Moreover, the Potency result in experiment [8], in experiment [9], in experiment [10], in [11], in experiment [13] and in experiment [14] was “inactive” each time. Moreover, the Potency entry in experiment [15], in experiment [16] and in experiment [17] was “inactive” each time. Further, the Potency is 17.9 µM (active) and 21.9 µM (active) and 10.7 µM (active) in experiment [6]; 56 µM (active) and 48.6 µM (active) and 29.8 µM (active) in [12]. In addition, the call in experiment [18] was inactive.

On to `CCCCC(CC)C(=O)O` (stereo not drawn), for which the Potency entry in [1], in [2], in experiment [3], in experiment [4], in experiment [5] and in [6] was “inactive” each time. Moreover, the Potency result in experiment [19], in experiment [7], in experiment [9], in experiment [10], in experiment [11] and in [14] was “inactive” each time. Moreover, the Potency entry in experiment [15], in [16] and in experiment [17] was “inactive” each time. Besides, the outcome in experiment [18] was inactive.

As for `CCOc1ccc(NC(C)=O)cc1`, the Potency entry in experiment [1], in experiment [2], in [3], in experiment [4], in experiment [5] and in [7] was “inactive” in each case. The Potency result in [8], in experiment [9], in experiment [10], in experiment [11], in experiment [20] and in [12] was “inactive” in each case. For the same compound, the Potency entry in experiment [13], in experiment [14], in [15], in experiment [16] and in experiment [17] was “inactive” in each case. In addition, the Potency entry in [6] was “inactive and 21.9 µM (active)”. Also, in [18], the compound was classed as inactive.

As for `CNNCc1ccc(C(=O)NC(C)C)cc1`, the Potency result in experiment [1], in [2], in experiment [4], in experiment [5], in experiment [6] and in experiment [7] was “inactive” each time. Moreover, the Potency entry in experiment [8], in [9], in experiment [10], in experiment [11], in experiment [13] and in experiment [14] was “inactive” throughout. Further, the Potency entry in [15], in experiment [16] and in experiment [17] was “inactive” each time. Besides, the Potency in experiment [3] is 24.5 µM (active) and 19.5 µM (active). Further, the compound was classed as inactive in [18].

`CC(=O)C(=O)O`: the Potency entry in experiment [1], in experiment [2], in experiment [3], in [4], in [5] and in experiment [6] was “inactive” throughout. The Potency entry in experiment [19], in experiment [7], in experiment [9], in experiment [10], in [11] and in experiment [14] was “inactive” each time. The Potency entry in experiment [15], in [16] and in experiment [17] was “inactive” each time. Further, in experiment [18], the outcome was inactive.

With `CN(C)C(=S)SC(=S)N(C)C`, the Potency was 2.52 µM (active) and 8.71 µM (active) and 3.01 µM (active) in experiment [1]; 2.52 µM (active) and 1.95 µM (active) and 2.68 µM (active) in experiment [3]; 2.75 µM (active) in experiment [5]; 2.24 µM (active) and 2.19 µM (active) and 6.74 µM (active) in experiment [6]; 2.5 µM (active) and 5.45 µM (active) and 3.76 µM (active) in experiment [10]; 2.5 µM (active) and 1.72 µM (active) and 3.35 µM (active) in experiment [11]. In addition, the Potency is 3.14 µM (active) and 545 nM (active) and 2.11 µM (active) in [16]; 789 nM (active) and 217 nM (active) and 6.68 µM (active) in experiment [17]. Also, the Potency result in [2], in experiment [4], in experiment [7], in experiment [8], in [9] and in experiment [13] was “inactive” each time. Also, the Potency entry in experiment [14] and in experiment [15] was “inactive” throughout. Besides, the outcome in experiment [18] was inactive.
